Results published in article PMC5540273 (PLoS ONE, 2017).

test system: MARK4; conditions: concentration: 1 μM,replicates: in singlicate; n = 1
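Note: KINOMEscan kinase panel screen.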

| SMILES | %Inh |
| --- | --- |
| C[C@H]1Oc2cc(cnc2N)-c2c(nn(C)c2C#N)CN(C)C(=O)c2ccc(F)cc21 | 6% |
| CN(C)CCOc1ccc(-c2cc(-c3c[nH]nc3-c3ccccn3)ccn2)cc1 [GW835314] | 38% |
| Cl.Cl.NC[C@H](Cc1ccc(C(F)(F)F)cc1)NC(=O)c1cc(Br)c(-c2ccnc3[nH]ccc23)s1 [GSK1487252] | 0% |
| CCn1c(-c2nonc2N)nc2c(C#CC(C)(C)O)nc(OCCN)cc21.Cl.Cl [GSK902056] | 0% |
| Cl.Cl.Nc1nc(-c2ccc3c(N)n[nH]c3c2)cc(N2CCCC(NC(=O)c3ccccc3)C2)n1 (stereo not drawn) [GSK2286775] | 0% |
| Nc1nc(Nc2ccccc2)cc(-c2ccc3c(N)n[nH]c3c2)n1 [GSK2225749] | 8% |
| O=C(NCCNc1ccnc(NCc2ccc(F)cc2)n1)c1cc2ccccc2s1 [GSK1379944] | 0% |
| CC(C)Nc1cc(-c2ccc3c(N)n[nH]c3c2)nc(N)n1 [GSK2221681] | 0% |
| Cl.Oc1cc(-c2nc(-c3ccccc3)[nH]c2-c2ccncc2)ccc1Cl [SB-386023] | 9% |
| Cc1n[nH]c2ccc(-c3cc(OC[C@@H](N)Cc4ccccc4)cnc3-c3ccoc3)cc12.O=C(O)C(F)(F)F.O=C(O)C(F)(F)F [GSK507358] | 0% |
| Cc1ccc2c(-c3ccncc3)c(-c3ccc(F)cc3)nn2c1.Cl [GW461484] | 0% |
| Cc1occc1-c1nc(N)c(OC[C@@H](N)Cc2c[nH]c3ccccc23)cc1-c1cc2c(C)n[nH]c2cn1 [GSK1660450] | 57% |
| NC(=O)c1cc(-c2ccccc2)cc2c(C3CCNCC3)c[nH]c12 [GSK301362] | 5% |
| Cc1cc2cn[nH]c2cc1-c1cccc2c(N)c(C(N)=O)nnc12 | 0% |
| O=C(NCCCN1CCOC1=O)c1cnc(NCc2cc(Cl)ccc2Cl)nc1NC1CCCC1 | 5% |

test system: MAST1; conditions: concentration: 1 μM,replicates: in singlicate; n = 1

| SMILES | %Inh |
| --- | --- |
| CCN(CC)CCOc1ccc(Nc2ncc3cc(-c4c(Cl)cccc4Cl)c(=O)n(C)c3n2)cc1 [SB-601273] | 48% |
| CNC(=O)c1ccccc1Sc1ccc2c(/C=C/c3ccccn3)n[nH]c2c1 | 0% |
| C[C@@H](Oc1cc(-c2cnn(C3CCNCC3)c2)cnc1N)c1c(Cl)ccc(F)c1Cl | 0% |
| C[C@@H]1CCN(C(=O)CC#N)C[C@@H]1N(C)c1ncnc2[nH]ccc12 | 0% |
| Cl.Cl.NC[C@H](CC1CCCCC1)NC(=O)c1cc(Br)c(-c2ccnc3[nH]ccc23)s1 [GSK1581427] | 0% |
| C=CC(=O)Nc1cc2c(Nc3ccc(F)c(Cl)c3)ncnc2cc1OCCCN1CCOCC1 [GW781483] | 36% |
| COc1ccc(C[C@@H](CN)NC(=O)c2cc(Br)c(-c3ccnc4[nH]ccc34)s2)cc1.Cl.Cl [GSK1389063] | 0% |
| Cc1cc(C(=O)Nc2ccc(Oc3ccc4nc(NC(=O)C5CC5)cn4n3)cc2)nn1-c1ccccc1 | 16% |
| CCN(CC)CCCCNc1ncc2cc(-c3c(Cl)cccc3Cl)c(NC(=O)NC(C)(C)C)nc2n1 | 13% |
| CN(C)CC(O)COc1ccc(Nc2nccc(-c3cnn4nc(N5CCOCC5)ccc34)n2)cc1 (stereo not drawn) [GW767488] | 0% |
| Cc1ccc(-n2nc(C(C)(C)C)cc2NC(=O)Nc2ccc(OCCN3CCOCC3)c3ccccc23)cc1 [GW839464] | 0% |
| CC(C)N1C(=O)Cc2cc(Nc3ncc(C(F)(F)F)c(NCc4cccc(S(C)(=O)=O)c4)n3)ccc21 | 48% |
| C[C@H]1Oc2cc(cnc2N)-c2c(nn(C)c2C#N)CN(C)C(=O)c2ccc(F)cc21 | 6% |
| CN(C)CCOc1ccc(-c2cc(-c3c[nH]nc3-c3ccccn3)ccn2)cc1 [GW835314] | 5% |
| Cl.Cl.NC[C@H](Cc1ccc(C(F)(F)F)cc1)NC(=O)c1cc(Br)c(-c2ccnc3[nH]ccc23)s1 [GSK1487252] | 0% |
| CCn1c(-c2nonc2N)nc2c(C#CC(C)(C)O)nc(OCCN)cc21.Cl.Cl [GSK902056] | 28% |
| Cl.Cl.Nc1nc(-c2ccc3c(N)n[nH]c3c2)cc(N2CCCC(NC(=O)c3ccccc3)C2)n1 (stereo not drawn) [GSK2286775] | 0% |
| Nc1nc(Nc2ccccc2)cc(-c2ccc3c(N)n[nH]c3c2)n1 [GSK2225749] | 18% |
| O=C(NCCNc1ccnc(NCc2ccc(F)cc2)n1)c1cc2ccccc2s1 [GSK1379944] | 0% |
| CC(C)Nc1cc(-c2ccc3c(N)n[nH]c3c2)nc(N)n1 [GSK2221681] | 0% |
| Cl.Oc1cc(-c2nc(-c3ccccc3)[nH]c2-c2ccncc2)ccc1Cl [SB-386023] | 21% |
| Cc1n[nH]c2ccc(-c3cc(OC[C@@H](N)Cc4ccccc4)cnc3-c3ccoc3)cc12.O=C(O)C(F)(F)F.O=C(O)C(F)(F)F [GSK507358] | 0% |
| Cc1ccc2c(-c3ccncc3)c(-c3ccc(F)cc3)nn2c1.Cl [GW461484] | 6% |
| Cc1occc1-c1nc(N)c(OC[C@@H](N)Cc2c[nH]c3ccccc23)cc1-c1cc2c(C)n[nH]c2cn1 [GSK1660450] | 19% |
| NC(=O)c1cc(-c2ccccc2)cc2c(C3CCNCC3)c[nH]c12 [GSK301362] | 0% |
| Cc1cc2cn[nH]c2cc1-c1cccc2c(N)c(C(N)=O)nnc12 | 36% |
| O=C(NCCCN1CCOC1=O)c1cnc(NCc2cc(Cl)ccc2Cl)nc1NC1CCCC1 | 19% |
